The target of test [1] is Aldehyde dehydrogenase, mitochondrial (Homo sapiens) (UniProt P05091). In words: qHTS for Inhibitors of the Aldehyde Dehydrogenase Family (ALDH2) Confirmatory screens (AID 2061303; active means well fitted inhibition curve with a large enough effect; title and protocol of this record describe different tests; further: nearly all actives have a fitted effect of over 45% in size; further: potency means the concentration at half of the fitted maximal effect).
Test [2] has the same target. Briefly: qHTS for Inhibitors of the Aldehyde Dehydrogenase Family (ALDH2) Primary screen (AID 2061308). Further: nearly all actives have a fitted effect of over 55% in size. Further: potency means the concentration at half of the fitted maximal effect. On the technique in general: In qHTS, concentration-response curves come from the screen itself.
In test [3] the target is Retinaldehyde dehydrogenase 3 (Homo sapiens) (UniProt P47895). Briefly: qHTS for Inhibitors of the Aldehyde Dehydrogenase Family (ALDH1A3) Confirmatory screens (AID 2061311). Further: nearly all actives have a fitted effect of over 60% in size. Further: potency means the concentration at half of the fitted maximal effect.
For test [4] the target is unchanged. In words: qHTS for Inhibitors of the Aldehyde Dehydrogenase Family (ALDH1A3) Primary screen (AID 2061315).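 Further: plate controls were DMSO vehicle for no effect and reference inhibitor for full effect.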
The target in test [5] is Aldehyde dehydrogenase 1A1 (Homo sapiens) (UniProt P00352). Briefly: qHTS for Inhibitors of the Aldehyde Dehydrogenase Family (ALDH1A1) Confirmatory screens (AID 2061316). Further: nearly all actives have a fitted effect of over 65% in size. Further: potency means the concentration at half of the fitted maximal effect.
For test [6], the target named is Retinal dehydrogenase 2 (Homo sapiens) (UniProt O94788). Briefly: qHTS for Inhibitors of the Aldehyde Dehydrogenase Family (ALDH1A2) Confirmation screens (AID 2061314). Further: nearly all actives have a fitted effect of over 65% in size. Further: potency means the concentration at half of the fitted maximal effect.
A short description of test [7]: qHTS for Inhibitors of the Aldehyde Dehydrogenase Family (ALDH1A2, ALDH1A3, ALDH2, ALDH3A1) (AID 2061307). Further: on the % scale 0 is the no-effect control and ±100 the full control effect; nearly all actives have a fitted effect of over 50% in size.
Test [8] concerns the target Retinaldehyde dehydrogenase 3 (Homo sapiens) (UniProt P47895). Briefly: qHTS for Inhibitors of the Aldehyde Dehydrogenase Family (ALDH1A3) Validation screen (AID 2061312). Further: on the % scale 0 is the no-effect control and ±100 the full control effect; nearly all actives have a fitted effect of over 45% in size.
Test [9] in a line: BET inhibitor-based combinations targeting novel dependencies in MECOM-rearranged (r) AML: SET-2 cell line (AID 2202231).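 Further: plate controls were DMSO treated cells for no effect and wells without cells for full effect; nearly all actives have a fitted effect of over 35% in size.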 Conditions: SET-2 AML cells viability, CellTiter-Glo luminescence, 48 h; viability: active compounds read low, series mostly up to about 46 µM. In a few lines: (§1)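 AML cell lines seeded at 500 cells/well, treated with 11-point dose curves for 48 h. Viability by CellTiter-Glo luminescence, normalised to DMSO and empty wells; activity expressed as AUC and per-cell-line Z-transformed AUC.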
In general terms: In ATP-based viability assays light output follows the ATP content of the culture.

Test [10] is described as follows: BET inhibitor-based combinations targeting novel dependencies in MECOM-rearranged (r) AML: OCI-AML3 cell line (AID 2202232).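 Further: series mostly up to about 46 µM; plate controls were DMSO vehicle wells for no effect and wells without cells for full effect; nearly all actives have a fitted effect of over 35% in size.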 Particulars: Potency: OCI-AML3 viability. The gist of the method: as §1
Test [11] can be described thus: BET inhibitor-based combinations targeting novel dependencies in MECOM-rearranged (r) AML: MV-4-11 cell line (AID 2202233).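 Further: plate controls were DMSO for no effect and blank wells for full effect; nearly all actives have a fitted effect of over 45% in size.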 In a few lines: (§2)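 Cells at 500/well were exposed for 48 hr to MIPE v5.0 drugs as 11-point dose curves. Viability was read by CellTiter-Glo luminescence and normalized to DMSO and empty-well controls. Activity was expressed as AUC and per-cell-line Z-AUC.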

Test [12] is described as follows: BET inhibitor-based combinations targeting novel dependencies in MECOM-rearranged (r) AML: HNT-34 cell line (AID 2202234).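 Further: plate controls were vehicle wells for no effect and cell-free wells for full effect; nearly all actives have a fitted effect of over 35% in size.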 The gist of the method: as §2
The nature of test [13]: BET inhibitor-based combinations targeting novel dependencies in MECOM-rearranged (r) AML: UCSD-AML1 cell line (AID 2202235).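 Further: series mostly up to about 46 µM; plate controls were DMSO vehicle wells for no effect and blank wells for full effect; nearly all actives have a fitted effect of over 40% in size.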 In a few lines:
as §2

Test [14] can be described thus: BET inhibitor-based combinations targeting novel dependencies in MECOM-rearranged (r) AML: AML-191 cell line (AID 2202236;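 further: plate controls were vehicle wells for no effect and wells without cells for full effect; nearly all actives have a fitted effect of over 35% in size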). The gist of the method: as §1

Records with an inconclusive call do not appear. Unmarked numbers belong to inactive results. Active and inactive are the calls of the source. Unless noted, the call rests on the fitted dose curve; in most records, active means well fitted curve in the direction sought with a large enough effect; inconclusive means small, poorly fitted or top-dose-only effect, or another doubt; inactive means no such curve, though single readings can be large; an effect the other way counts as inactive or inconclusive.

As to `O=c1[nH]c(CN2CCOCC2)nc2sc3c(c12)CCC3`, the Potency result in test [1], in [2], in [4] and in test [5] was “inactive” throughout. Further, in test [3], the Potency is 11.3 µM (active).

On to `COc1ccc(C2Nc3ccccc3C(=O)N2Cc2cccnc2)cc1COc1ccc(NC(C)=O)cc1` (stereo not given), for which the Potency is 15.8 µM (active) in test [1] and 10.1 µM (active) in [6]. The Potency entry in test [2] and in test [4] was “inactive” each time.

Take `O=C1CCc2cc(S(=O)(=O)Nc3cc(F)cc(Cl)c3)c(F)cc2N1`: the Potency entry in test [1], in [2], in test [3], in test [4] and in test [5] was “inactive” each time.

With `N#CNC(=O)c1ccc(-n2cccc2/C=C2\NC(=O)N(CC(=O)Nc3cccc(F)c3)C2=O)cc1`, the Potency entry in [1], in test [2], in test [3], in test [4] and in test [5] was “inactive” throughout.

Consider `O=S(=O)(Nc1cc(O)cc2cccnc12)c1ccc(Cl)s1`, for which the Potency was 8.96 µM (active) in test [1]; 0.631 µM (active) in test [2]; 0.504 µM (active) in test [3]; 2.01 µM (active) in [6]; 4 µM (active) in [5].

For the compound `Cc1nnc(CN(C)c2ncnc3ccc(-c4ccc5c(c4)OCO5)cc23)o1`, the Potency entry in test [1], in [2] and in test [4] was “inactive” in each case. Moreover, the Potency was 20.1 µM (active) in [3] and 14.2 µM (active) in [5].

On to `Cc1cnc(-c2ccccc2C(C)C)nc1NCC1CN(c2cccnc2)C1`, for which the Potency in test [1] was 11.3 µM (active); in test [3], 11.3 µM (active); in [6], 2.52 µM (active); in test [5], 8.96 µM (active). In addition, the Potency result in test [2] and in test [4] was “inactive” throughout.

For `CCc1nc2c(sc3nc4c(cc32)COC(C)(C)C4)c(=O)n1Cc1ccco1`, the Potency is 6.34 µM (active) in test [1], 7.98 µM (active) in [3], 7.12 µM (active) in [6] and 0.634 µM (active) in test [5]. The Potency entry in [2] was “inactive”.

With `Cc1cc(C)nc(NC(=S)N2CCN(c3cccc4ccncc34)CC2)c1`, the Potency is 12.7 µM (active) in test [1]; 3.16 µM (active) in test [2]; 11.3 µM (active) in test [3]; 10.1 µM (active) in [6]; 4 µM (active) in test [5].

Consider `Cc1noc(C)c1N[S+](=O)([O-])c1ccc(NC(=O)Cc2ccc(Cl)c(Cl)c2)cc1`, for which the Potency in test [1] is 7.08 µM (active); in test [3], 6.31 µM (active). In addition, the Potency result in test [2] and in test [4] was “inactive” each time.

For the compound `Cc1c(P(=O)(c2ccccc2)c2ccccc2)c2ccccc2n1C`, the Potency result in [1], in test [2], in [6] and in [4] was “inactive” in each case. In addition, the Potency was 7.12 µM (active) in test [3] and 10.1 µM (active) in test [5].

Take `CCOC(=O)c1ccc(O)c2ncc(N3CCC(C(=N)N)CC3)cc12`: the Potency result in [1], in test [2] and in test [5] was “inactive” throughout. The Potency in [3] is 8.96 µM (active).

Regarding `O=S(=O)(Nc1ccc(O)c2ncccc12)c1ccccc1F`, the Potency in test [1] is 4.49 µM (active); in test [3], 2.25 µM (active); in test [6], 2.83 µM (active); in test [5] it was 2.01 µM (active). The Potency result in test [2] is “inactive”.

In the case of `CC(C)(C)OC(=O)NC1CCN(c2nc(-c3ccc(Br)cc3)cs2)CC1`, the Potency entry in test [1], in [2], in test [3], in [6], in test [4] and in test [5] was “inactive” each time.

Turning to `Cc1cc(C)nc(NC(=S)N2CCN(c3ccc4nsnc4c3)CC2)c1`, the Potency was 8.96 µM (active) in test [1]; 7.94 µM (active) in test [2]; 1.13 µM (active) in test [3]; 6.34 µM (active) in test [6]; 1.79 µM (active) in test [5].

With `COc1ccc([N+](=O)[O-])c(S(=O)(=O)c2ccc(Cl)cc2)n1`, the Potency in [1] was 5.04 µM (active); in test [2], 1.78 µM (active); in test [3] it was 10 µM (active); in test [6], 15.8 µM (active); in [5] it was 1.27 µM (active).

`COc1c(C)c(C(=O)c2ccc(N)c(C(=O)O)c2)n2ccccc12`: the Potency result in test [2] is “inactive”.

As for `c1cc(NCCc2c[nH]c3ccccc23)cc(Nc2ccncc2)c1`, the Potency in test [1] is 25.1 µM (active); in test [2] it was 10 µM (active); in test [5] it was 11.3 µM (active). Also, the Potency entry in [4] is “inactive”.

For the compound `COc1ccc(-c2c(-c3cc(C(=O)O)ccn3)ncn2C)cc1`, the Potency entry in test [1], in [4] and in test [5] was “inactive” throughout. Besides, in test [6], the Potency is 28.3 µM (active).

For `O=C1c2ccccc2NC(c2ccc(-c3ccc(F)cc3)o2)N1O` (stereo not given), the Potency in [1] was 1.58 µM (active); in [2], 3.55 µM (active); in test [6], 12.7 µM (active); in [5] it was 2.52 µM (active). Also, the Potency result in test [4] is “inactive”.

`[O-][n+]1onc(-c2ccccc2)c1/C=N/O`: the Potency entry in [1], in [2], in test [6], in [4] and in test [5] was “inactive” each time.

Consider `Cc1ccc2nc3sc(C(=O)NC4CCCC4)cc3cc2c1`, for which the Potency entry in [1], in test [2] and in test [4] was “inactive” each time.

In the case of `Cc1nc(NCc2ccc(-c3cccnc3)cc2)c2ccccc2n1`, the Potency entry in test [1], in [2], in test [6], in test [4] and in test [5] was “inactive” each time.

By viability is commonly meant the share of living cells, or the viability signal relative to a control. Consider `O=S(=O)(O)c1ccc2cc(N=Nc3cc(S(=O)(=O)O)c4cccnc4c3O)ccc2c1`, for which the Potency entry in test [7], in test [8], in test [6], in [4], in [10] and in test [11] was “inactive” throughout. The Potency result in test [12], in test [13] and in test [14] was “inactive” each time. In addition, the viability in [9] is 95.4%.

Consider `Cc1ccc(CNc2ccc(N3CCN(C(=O)OC(C)(C)C)CC3)cc2)cc1`, for which the Potency entry in [1], in test [2] and in [4] was “inactive” throughout.

The record behind these values is PubChem BioAssay (NCATS).
